Measured values as given in PubChem BioAssay (Tox21).
Values joined by “and” are separate entries in the source; they are usually repeats but may differ in a detail not shown here. Identical values can stand only once. Records with an inconclusive call do not appear. Where a structure was tested more than once in an assay, its records may differ in their call. Active and inactive are the calls of the source. Calls follow the shape of the dose curve; as a rule, active = well fitted curve in the direction sought with a large enough effect in the repeat runs; inconclusive = weak or mixed curves; inactive = no such curve, though single readings can be large; an effect the other way counts as inactive or inconclusive.

How the values were obtained:
[1] = qHTS RealTime-Glo MT Cell Viability Assay in HepG2 cells - 40 hour (AID 1224870); also: nearly all actives have a fitted effect of over 50% in size
Procedure, shortened: (§1)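 HepG2 cells mixed with RealTime-Glo MT reagents (NanoLuc plus cell-permeant prosubstrate) were seeded at 600 cells/well, incubated 5 h at 37 C/5% CO2, then pinned with compounds in DMSO; nonlytic luminescence tracked viability during 40 h treatment.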

[2] = A CellTox Green Cytotoxicity Assay to monitor cytotoxicity in HEK293 cells - 40 hour (AID 1224871); also: nearly all actives have a fitted effect of over 45% in size; also: potency is read from the fitted curve at half-maximal effect
Procedure, shortened: (§2)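 Real-time, in one plate: 600 HEK293 cells/well with dead-cell DNA dye, pinned compound after 5 h, 37 C incubation over 40 h; viable cells give no appreciable fluorescence.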

[3] = qHTS RealTime-Glo MT Cell Viability Assay in HEK293 cells - 16 hour (AID 1224872); also: nearly all actives have a fitted effect of over 50% in size; also: potency is read from the fitted curve at half-maximal effect
Procedure, shortened: (§3)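 Quantitative high-throughput screen of the Tox21 10K library in HEK293: cells and RealTime-Glo reagents plated together, compound added at 5 h, luminescence monitored through 40 h at 37 C.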

[4] = qHTS RealTime-Glo MT Cell Viability Assay in HepG2 cells - 8 hour (AID 1224873); also: nearly all actives have a fitted effect of over 55% in size
Procedure, shortened: as §1

[5] = qHTS RealTime-Glo MT Cell Viability Assay in HEK293 cells - 40 hour (AID 1224874); conditions: RealTime-Glo luminescence; max response: stronger effect = lower value; also: nearly all actives have a fitted effect of over 50% in size; also: potency is read from the fitted curve at half-maximal effect
Procedure, shortened: (§4)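 Kinetic, non-lysing viability readout. Seed HEK293 (600/well) with reagent, incubate 5 h at 37 C/5% CO2, pin 23 nL compound in DMSO, incubate at 37 C, read luminescence at 0, 8, 16, 24, 32, 40 h.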

[6] = A CellTox Green Cytotoxicity Assay to monitor cytotoxicity in HEK293 cells - 24 hour (AID 1224875); also: series mostly up to about 77 µM; nearly all actives have a fitted effect of over 45% in size
Procedure, shortened: as §2

[7] = qHTS RealTime-Glo MT Cell Viability Assay in HepG2 cells - 32 hour (AID 1224877); also: nearly all actives have a fitted effect of over 55% in size
Procedure, shortened: (§5)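 Compound treatment began 5 h after plating HepG2 cells (600/well) with NanoLuc luciferase and prosubstrate. Plates stayed at 37 C for 40 h; luminescence was captured at six time points, 0 h through 40 h.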

[8] = A CellTox Green Cytotoxicity Assay to monitor cytotoxicity in HepG2 cells - 24 hour (AID 1224878); also: nearly all actives have a fitted effect of over 45% in size; also: potency is read from the fitted curve at half-maximal effect
Procedure, shortened: (§6)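 Cytotoxicity was tracked as dead-cell DNA fluorescence in HepG2 cells treated with test compounds at 37 C; each time-point value comes from one kinetic series spanning 0, 8, 16, 24, 32 and 40 h.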

[9] = A CellTox Green Cytotoxicity Assay to monitor cytotoxicity in HepG2 cells - 40 hour (AID 1224879); also: nearly all actives have a fitted effect of over 40% in size; also: potency is read from the fitted curve at half-maximal effect
Procedure, shortened: as §6

[10] = qHTS RealTime-Glo MT Cell Viability Assay in HEK293 cells - 0 hour (AID 1224880); also: nearly all actives have a fitted effect of over 45% in size; also: potency is read from the fitted curve at half-maximal effect
Procedure, shortened: as §4

[11] = A CellTox Green Cytotoxicity Assay to monitor cytotoxicity in HEK293 cells - 32 hour (AID 1224881); also: nearly all actives have a fitted effect of over 40% in size; also: potency is read from the fitted curve at half-maximal effect
Procedure, shortened: as §2

[12] = A CellTox Green Cytotoxicity Assay to monitor cytotoxicity in HepG2 cells - 0 hour (AID 1224882); also: nearly all actives have a fitted effect of over 35% in size; also: potency is read from the fitted curve at half-maximal effect
Procedure, shortened: as §6

[13] = A CellTox Green Cytotoxicity Assay to monitor cytotoxicity in HepG2 cells - 32 hour (AID 1224883); also: nearly all actives have a fitted effect of over 50% in size; also: potency is read from the fitted curve at half-maximal effect
Procedure, shortened: as §6

[14] = A CellTox Green Cytotoxicity Assay to monitor cytotoxicity in HEK293 cells - 8 hour (AID 1224884); also: nearly all actives have a fitted effect of over 35% in size; also: potency is read from the fitted curve at half-maximal effect
Procedure, shortened: as §2

[15] = qHTS RealTime-Glo MT Cell Viability Assay in HepG2 cells - 16 hour (AID 1224885); also: nearly all actives have a fitted effect of over 50% in size
Procedure, shortened: as §5

[16] = qHTS RealTime-Glo MT Cell Viability Assay in HEK293 cells - 24 hour (AID 1224886); also: nearly all actives have a fitted effect of over 50% in size; also: potency is read from the fitted curve at half-maximal effect
Procedure, shortened: as §3

[17] = qHTS RealTime-Glo MT Cell Viability Assay in HEK293 cells - 8 hour (AID 1224887); also: nearly all actives have a fitted effect of over 50% in size; also: potency is read from the fitted curve at half-maximal effect
Procedure, shortened: as §4

[18] = A CellTox Green Cytotoxicity Assay to monitor cytotoxicity in HEK293 cells - 16 hour (AID 1224888); also: nearly all actives have a fitted effect of over 35% in size
Procedure, shortened: as §2

[19] = A CellTox Green Cytotoxicity Assay to monitor cytotoxicity in HepG2 cells - 16 hour (AID 1224876); also: nearly all actives have a fitted effect of over 45% in size; also: potency is read from the fitted curve at half-maximal effect
Procedure, shortened: as §6

[20] = qHTS RealTime-Glo MT Cell Viability Assay in HepG2 cells - 0 hour (AID 1224889); also: nearly all actives have a fitted effect of over 50% in size; also: potency is read from the fitted curve at half-maximal effect
Procedure, shortened: as §5
% is scaled to controls: 0 for no effect and ±100 for the full control effect.

OCC1CCCO1 (configuration not stated)
inactive: Potency [1] | Potency [2] | Potency [3] | Potency [4] | max response [5] 1.79% and -10.7% | Potency [6] | Potency [7] | Potency [8] | Potency [9] | Potency [10] | Potency [11] | Potency [12] | Potency [13] | Potency [14] | Potency [15] | Potency [16] | Potency [17] | Potency [18]

CC1(C)O[C@@H]2C[C@H]3[C@@H]4C[C@H](F)C5=CC(=O)CC[C@]5(C)[C@H]4[C@@H](O)C[C@]3(C)[C@]2(C(=O)CO)O1
active: Potency [10] 17.4 µM and 10.7 µM | Potency [20] 1.23 µM and 2.68 µM
inactive: Potency [1] | Potency [2] | Potency [3] | Potency [4] | max response [5] -22.4% and 2.26% | Potency [6] | Potency [7] | Potency [11] | Potency [14] | Potency [15] | Potency [16] | Potency [17] | Potency [18]
49 µM (active) and inactive: Potency [19] | Potency [8]
38.9 µM (active) and inactive: Potency [12]
43.6 µM (active) and inactive: Potency [9] | Potency [13]

CCC(C)C=O (configuration not stated)
active: Potency [5] 3.09 µM
inactive and 3.89 µM (active): Potency [16]
inactive: Potency [1] | Potency [2] | Potency [4] | max response [5] -3.52% | Potency [6] | Potency [19] | Potency [7] | Potency [9] | Potency [10] | Potency [11] | Potency [13] | Potency [14] | Potency [15] | Potency [18] | Potency [20]
inactive and 13.8 µM (active): Potency [17]
inactive and 6.92 µM (active): Potency [3]
inactive and 21.9 µM (active): Potency [8]

CC(C)NCC(O)COc1cccc2ccccc12 (configuration not stated)
inactive: Potency [1] | Potency [2] | Potency [3] | Potency [4] | Potency [6] | Potency [19] | Potency [7] | Potency [8] | Potency [10] | Potency [11] | Potency [12] | Potency [14] | Potency [15] | Potency [16] | Potency [17] | Potency [18]

CCCCCCCCC
inactive: Potency [1] | Potency [3] | Potency [4] | max response [5] 9.17% and -1.35% | Potency [6] | Potency [19] | Potency [7] | Potency [8] | Potency [9] | Potency [10] | Potency [11] | Potency [12] | Potency [13] | Potency [14] | Potency [15] | Potency [16] | Potency [17] | Potency [18] | Potency [20]

Cn1c([N+](=O)[O-])cnc1COC(N)=O
inactive: Potency [1] | Potency [3] | Potency [4] | max response [5] 0.779% and 12.4% | Potency [6] | Potency [19] | Potency [7] | Potency [8] | Potency [9] | Potency [10] | Potency [11] | Potency [13] | Potency [14] | Potency [15] | Potency [16] | Potency [17] | Potency [18] | Potency [20]

C=C(C)C(=O)OCC(CC)(COC(=O)C(=C)C)COC(=O)C(=C)C
inactive: Potency [1] | Potency [3] | Potency [4] | max response [5] 2.46% and 6.81% | Potency [7] | Potency [10] | Potency [15] | Potency [16] | Potency [17] | Potency [20]
inactive and 42.9 µM (active): Potency [2] | Potency [19] | Potency [9] | Potency [11] | Potency [13]
inactive and 38.2 µM (active): Potency [8]
inactive and 24.1 µM (active): Potency [14]

C=C1C2CCC(C2)C1(C)C (configuration not stated)
inactive: Potency [1] | Potency [2] | Potency [3] | Potency [4] | max response [5] -3.35% and 5.02% | Potency [6] | Potency [7] | Potency [8] | Potency [9] | Potency [10] | Potency [11] | Potency [13] | Potency [14] | Potency [15] | Potency [16] | Potency [17] | Potency [18] | Potency [20]

CS(=O)(=O)Nc1ccc([N+](=O)[O-])cc1Oc1ccccc1
inactive: Potency [1] | Potency [3] | Potency [4] | max response [5] -6.51% and 1.07% | Potency [6] | Potency [19] | Potency [7] | Potency [8] | Potency [9] | Potency [11] | Potency [12] | Potency [13] | Potency [14] | Potency [15] | Potency [16] | Potency [17] | Potency [18]

C=C(C)C(=O)OCCC[Si](OC)(OC)OC
inactive: Potency [1] | Potency [3] | Potency [4] | max response [5] 1.98% and 0.0703% | Potency [6] | Potency [19] | Potency [7] | Potency [8] | Potency [9] | Potency [10] | Potency [11] | Potency [12] | Potency [13] | Potency [14] | Potency [15] | Potency [16] | Potency [17] | Potency [18] | Potency [20]

CC1Cc2ccccc2N1NC(=O)c1ccc(Cl)c(S(N)(=O)=O)c1 (configuration not stated)
inactive: Potency [1] | Potency [3] | Potency [4] | max response [5] 3.11% and -9.79% | Potency [6] | Potency [19] | Potency [7] | Potency [8] | Potency [9] | Potency [10] | Potency [11] | Potency [13] | Potency [14] | Potency [15] | Potency [16] | Potency [17] | Potency [18] | Potency [20]

CC#C[C@]1(O)CC[C@H]2[C@@H]3CCC4=CC(=O)CCC4=C3[C@@H](c3ccc(N(C)C)cc3)C[C@@]21C
active: Potency [3] 49 µM | Potency [5] 49 µM | Potency [16] 49 µM | Potency [17] 43.6 µM
inactive: Potency [1] | Potency [4] | Potency [6] | Potency [8] | Potency [9] | Potency [10] | Potency [11] | Potency [12] | Potency [13] | Potency [14] | Potency [15] | Potency [18] | Potency [20]
